# From the supplement of paper PMC11417369
# ± gives the standard deviation of the averaged measurements. Over roughly 25,000 sequences, “ln(normalized median fluorescence intensity)” has its median near 8.6; the highest 2% begin near 10. The list comes from a sample in which the highest values are over-represented; it also holds similar and randomly drawn sequences.
# Test system: PfAP2-EXP AP2 domain (GST-tagged)
# Experiment: gcPBM binding intensity (ln(normalized median fluorescence intensity)); higher = stronger DNA binding
# Method in brief: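 Binding of GST-tagged P. falciparum DNA-binding domains, expressed in E. coli and used at about 25 μg on average, was carried out for 1 h in 1× PBS containing 1% milk, 0.2 mg/ml BSA, 0.5% salmon testes DNA and 0.03% Triton X-100. The target was an Agilent 4 × 180k array of primer-extended double-stranded 36-bp intergenic genomic probes plus negative controls, read with Alexa488 anti-GST antibody at 488 nm. Binding intensity is the highest Masliner-normalised natural-log median intensity across replicate spots of either probe orientation.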
row,Sequence,gcPBM binding intensity (ln)
1,CCACACTTAAAATACACACACACCAAAAAAAAAAAA [CACACA_site2709],8.43 ± 0.37
2,TTAAAAAAATATAATACACACCAAAAATATGCACAT [CACACA_site5209],8.85 ± 0.35
3,AAATAACAAATTTTTAAAATGTATATATATATATAT [TGCATGCA_negctrl_site219],10.2 ± 0.74
4,AACTATAATTAAAGGATGCACTTGAAGGCATTTCAA [GTGCAC_site9689],8.34 ± 0.35
5,TATATATATACATATTGTACATGTGTATATTTTTTT [XGTACX_site361],8.93 ± 0.042
6,AATAAATTGAAACACACACACACATATATATATATA [CACACA_site848],10.2 ± 0.32
7,AATATTTAAGTACTGGTGCGTGTATATAATGATTAA [GTGCAC_site9633],8.665 ± 0.078
8,TTTTAAACAAGACACACACACATATATATATATATA [CACACA_site925],10.2 ± 0.35
9,TTAAATATAATATTATGTACTAAATATTTTTTTATT [XGTACX_site6121],8.09 ± 0.37
10,AATTATATACATAAGTGTACATAATATATAAACATA [XGTACX_site793],8.31 ± 0.28
11,TCCTTATAAAAATACACACAAACTTTAATTAAAACA [CACACA_site3730],8.45 ± 0.58
12,TATATATACATATACACACACACACCCATATATATA [CACACA_site2246],8.84 ± 0.39
13,AAAAAAAAATTATTCACACATATATATATATATATA [CACACA_site5579],10.2 ± 0.33
14,CTAAACCTTTTGAGCACACATATATATATATATATA [CACACA_site1782],10.4 ± 0.16
15,TTTTATGTTCTTAATGCACACTTATAAGTATCTTAT [CACACA_site4895],9.07 ± 0.21
16,AAATGTTGAAATGATACACACATATAAATATAAATA [CACACA_site7229],8.53 ± 0.42
17,AAAAAAAAAAAAAGTACACACATACATATAAATATA [CACACA_site8533],8.48 ± 0.4
18,ATATGATAAATTATATGTACTTAAAATATATTATAA [XGTACX_site5904],8.26 ± 0.18
19,AAATTAATAAGTCACACACACATATATAATATATAT [CACACA_site799],8.54 ± 0.36

row,Sequence,gcPBM binding intensity (ln)
1,TATTAATTATAAGATGCATGTGCAAAAATATGTTCC [TGCATGCA_site51],9.01 ± 0.36
2,TCCACACAATTTATAACATGCAAAAAGGCAATAATA [TGCATGCA_site773],8.69 ± 0.42
3,TACATAAACTTTATAACACACACTTATATATATATA [CACACA_site1106],9.86 ± 0.18
4,ATAATCTGACAAATGTGTACACATATATATATATAT [XGTACX_site2379],10.3 ± 0.34
5,TACACCCACCCACATACACACACATACACATATATA [CACACA_site8503],9.33 ± 0.71
6,AAATAATAAATTATAACACACATATATATATATATA [CACACA_site4045],10 ± 0.47
7,TATTTATTCTCCAACACACACACATATATATATATA [CACACA_site2894],10.1 ± 0.43
8,TATATATATATATGGGGTACAAATGGTCAGTATTAT [XGTACX_site1223],10.2 ± 0.21
9,TATTTAATTACATGAACACACATTAGATATTTTTAA [CACACA_site7405],8.14 ± 0.44
10,CACCCACTAATAAACACACACATATATATATATATA [CACACA_site389],10.2 ± 0.35
11,AAAAAAAAAAATATCACACACACATAAATATAAACA [CACACA_site7138],8.6 ± 0.61
12,TTGTATCCTTAATGCATGCACCAAATAACAAAAGTA,10.2 ± 0.38
13,GTTAATATTTTTGGGGGTACTTAAAAAAAAAAAAAA [XGTACX_site1477],9.35 ± 0.26
14,CTTTGTAGTTGGTCCACACACATATCTGGAAGAATA [CACACA_site4834],8.54 ± 0.39
15,TATATATATTTATATGCATGTAATATATTTGTATTG [TGCATGCA_site323],8.71 ± 0.3
16,TAAATATAAACACAAACACACACATATATATATATA [CACACA_site7978],10.1 ± 0.42
17,AATCAAAACATTAAAAAGAAAAAATATATATATATA [CACACA_negctrl_site366],10.2 ± 0.26
18,ATAACAAAATAATAATGTACGTATAAATATAATTTA [XGTACX_site6049],8.57 ± 0.4
19,GTATATAATTATATATGTACTAAATAAATATTTTTA [XGTACX_site6062],8.29 ± 0.39

row,Sequence,gcPBM binding intensity (ln)
1,AAAAAAAAAAAAAACACACACATATAATATATTTAA [CACACA_site1337],8.35 ± 0.38
2,ATAATAAAAATAAAATGTACATACATAAATATATAT [XGTACX_site6228],8.62 ± 0.28
3,AAGACAAAACAAAGAAGTACATATATATATATATAT [XGTACX_site4067],10.3 ± 0.4
4,GTACCTATTTCATACACACACACACGCAAACAAACA [CACACA_site6590],9.01 ± 0.34
5,TGAATTTACAAAATCATGCACTTAATTACAGAATAA,8.38 ± 0.26
6,TTTATGAAACAGTGCACACATAAAAATAAATACATA [CACACA_site5631],9.175 ± 0.035
7,AATAAAAAACATGAAAGTACTTTAAAAAAGGTAATA [XGTACX_site1897],8.9 ± 0.45
8,TGCATACTTTTGTAAGTGCATAAAATCGTACCATGC,8.71 ± 0.11
9,ATATATTTAATATTCACACATAATTATTTTTACTCT [CACACA_site5438],8.59 ± 0.38
10,CATATACACCAACACACACACACACCCACAAAAAAA [CACACA_site496],8.53 ± 0.4
11,AATACAATATAAAGGTGTACATATATATATATATAT [XGTACX_site68],10.1 ± 0.48
12,AATAAAAATAAAAGCACACATAAATATATATATATT [CACACA_site1441],8.66 ± 0.39
13,ATTCTAAATAAATGTACACACAAAAATAAATGTATA [CACACA_site1732],8.61 ± 0.31
14,GCATTGATCAAACATACACACATGGTTAATAAAAAT [CACACA_site2085],8.72 ± 0.55
15,ATATAATTAAAATGCTCACACACATAAAAAAAAATT [CACACA_site2148],8.43 ± 0.55
16,GATGTGATGTATTTGGTATTTTTCGATGTTGGTAGG [CACACA_negctrl_site355],8.79 ± 0.73
17,AATATGATATATATATGTACATATATATAATATAAT [XGTACX_site3072],8.52 ± 0.41
18,ATATATATATATATATGTACATATTATTAATAATAT [XGTACX_site6667],10.2 ± 0.35
19,TACATTTAAAAAAAAACACACATATTTATATTTATA [CACACA_site7236],8.01 ± 0.49
